Laboratory results published in PubChem BioAssay (NCATS).
Results filed as inconclusive are left out. Activity calls are given as the source filed them. Calls come from the whole dose curve; as a rule, active = well fitted inhibition curve with a large enough effect; inconclusive = small, poorly fitted or top-dose-only effect; inactive = flat fitted curve, though single readings scatter.

Columns and labels:
HaCat [1] = experiment: Cytotoxic Profiling of Annotated Libraries Using Quantitative High-Throughput Screening (AID 1296008); details: Five cell lines viability, CellTiter-Glo ATP luminescence, 48-72 h; max response: active compounds read low; for max response: % is set by controls: 0 for no effect and ±100 for the full control effect
In short: (§1)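 Cells exposed to compounds for 48 or 72 hr at 37 degrees Celsius. Viability read as ATP-coupled luminescence with CellTiter-Glo after 10 min at room temperature.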

KB-3-1 = experiment: as above; details: Five cell lines viability, CellTiter-Glo ATP luminescence, 48-72 h; max response: active compounds read low
In short: as §1

NIH3T3 [2] = experiment: as above; details: Five cell lines viability, CellTiter-Glo ATP luminescence, 48-72 h; max response: active compounds read low
In short: as §1

HACAT [3] = experiment: qHTS assay to identify novel small-molecules to repurpose for Merkel cell carcinoma treatment (AID 1296009); details: MCC and control cell lines, CellTiter-Glo viability, 72 h; series mostly up to 44.8 µM
In short: (§2)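 Dose-response viability screen; 72 hr exposure at 37 degree celsius; CellTiter-Glo added, 10 min room temperature, luminescence read; RLUs scaled between no-cell and DMSO wells.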

HEK293T = experiment: as above; details: MCC and control cell lines, CellTiter-Glo viability, 72 h; at 44.8 µM (top of the series) unless noted
In short: as §2

NIH3T3 [4] = experiment: as above; details: MCC and control cell lines, CellTiter-Glo viability, 72 h; at 44.8 µM (top of the series) unless noted
In short: as §2
Note: nearly all actives have a fitted effect of over 60% in size.

CS(=O)(=O)c1ccc(-c2nnc(/C=C/c3nnc(-c4ccc(C#N)cc4)o3)n2-c2ccccc2Cl)nc1
inactive: outcome (HaCat [1]) | max response (KB-3-1) 2.94% | max response (NIH3T3 [2]) -6.1% | Potency (HACAT [3])

OCC1OC(Oc2cc(O)cc(/C=C/c3ccc(O)cc3)c2)C(O)C(O)C1O (stereo not drawn)
inactive: outcome (HaCat [1]) | max response (KB-3-1) 5.61% | max response (NIH3T3 [2]) -0.337% | Potency (HACAT [3])

C/C=C/C1=CC2=C(CO1)C(=O)C(C)(O)C(OC(=O)c1c(C)cc(OC)cc1O)C2 (stereo not drawn)
inactive: outcome (HaCat [1]) | max response (KB-3-1) 3.88% | max response (NIH3T3 [2]) -6.89% | Potency (HACAT [3])

O=C(O)Cc1cn(C2OCC(O)C(O)C2O[C@@H]2O[C@H](CO)[C@@H](O)[C@H](O)[C@H]2O)c2ccccc12 (stereo partly drawn)
inactive: outcome (HaCat [1]) | outcome (KB-3-1) | max response (NIH3T3 [2]) 2.49% | Potency (HACAT [3])

COc1cc(/C=C/C=O)cc(OC)c1O[C@@H]1O[C@H](CO)[C@@H](O)[C@H](O)[C@H]1O
inactive: outcome (HaCat [1]) | outcome (KB-3-1) | max response (NIH3T3 [2]) -71.2% | Potency (HACAT [3])

COC(=O)C12C(=O)C(C)=C(O)C1(C)C(C)=CC1C3(CO)CCC(O)C(C)(C)C3CCC12C (stereo not drawn)
inactive: outcome (HaCat [1]) | max response (KB-3-1) -2.12% | max response (NIH3T3 [2]) -3.91% | Potency (HACAT [3])

O=C(Nc1nc2ccccc2n1CCc1ccccc1)c1ccccc1
inactive: outcome (HaCat [1]) | max response (KB-3-1) 5.59% | max response (NIH3T3 [2]) -1.28% | Potency (HACAT [3])

C=C(C)C1CCC(C)C12CC(O)C1(C)OC1C2OC(=O)C(N)CCC(=O)O (stereo not drawn)
inactive: outcome (HaCat [1]) | max response (KB-3-1) 1.24% | max response (NIH3T3 [2]) 4.47% | Potency (HACAT [3])

C/C=C/C=C/C(O)=C1\C(=O)[C@]2(C)C3C(C(=O)CC/C=C/C)=C(O)C4(C)C1[C@]1(C)O[C@@]4(O)[C@@]3(C)O[C@@]12O
inactive: outcome (HaCat [1]) | max response (KB-3-1) 8.54% | max response (NIH3T3 [2]) 1.07% | Potency (HACAT [3])

C=CC(C)(C)c1[nH]c2cc3c(cc2c1CC1NC(=O)C2=CCCN2C1=O)C=CC(C)(C)O3 (stereo not drawn)
inactive: outcome (HaCat [1]) | outcome (KB-3-1) | max response (NIH3T3 [2]) -5.01% | Potency (HACAT [3])

COc1c(/C=C/C(C)(C)O)ccc2c1C(=O)OCc1cc(C)cc(O)c1O2
inactive: outcome (HaCat [1]) | max response (KB-3-1) -23.3% | max response (NIH3T3 [2]) 2.57% | Potency (HACAT [3])

COC(=O)C1=CO[C@@H](O[C@@H]2O[C@H](CO)[C@@H](O)[C@H](O)[C@H]2O)C2C1C(=O)C[C@H]2C (stereo partly drawn)
inactive: outcome (HaCat [1]) | outcome (KB-3-1) | max response (NIH3T3 [2]) 2.63% | Potency (HACAT [3])

C=C1C(OC2OCC(O)C(O)C2O)CC2C(C)(C)C(O)CCC2(C)C1CC/C(C)=C\CO (stereo not drawn)
inactive: outcome (HaCat [1]) | max response (KB-3-1) 3.38% | max response (NIH3T3 [2]) 1.42% | Potency (HACAT [3])

Cc1cc(C(=O)Nc2cccc(C(=O)Nc3cccc(C(F)(F)F)c3)c2)on1
inactive: outcome (HaCat [1]) | max response (KB-3-1) -0.787% | max response (NIH3T3 [2]) -17% | Potency (HACAT [3])

CC1(C)CC[C@]2(C(=O)O[C@@H]3O[C@H](CO)[C@@H](O)[C@H](O)[C@H]3O)CC[C@]3(C)C(=CCC4[C@@]5(C)CC[C@H](O[C@@H]6O[C@H](C(=O)O)[C@@H](O)[C@H](O)[C@H]6O)C(C)(C)C5CC[C@]43C)C2C1 (stereo partly drawn)
inactive: outcome (HaCat [1]) | max response (KB-3-1) 6.58% | max response (NIH3T3 [2]) -3.14% | outcome (HACAT [3]) inactive [at 9.27 µM]

Cc1ccc(S(=O)(=O)n2ccc(-c3c(-c4ccc(Cl)cc4)noc3C)n2)cc1
inactive: outcome (HaCat [1]) | max response (KB-3-1) -24.7% | max response (NIH3T3 [2]) -14.9% | Potency (HACAT [3])

C[C@@H]1O[C@@H](O[C@@H]2[C@@H](O)[C@@H](O[C@]3(CO)O[C@H](CO)[C@@H](O)[C@@H]3OC(=O)/C=C/c3ccc(O)cc3)O[C@H](CO)[C@H]2OC(=O)/C=C/c2ccc(O)cc2)[C@H](O)[C@H](O)[C@H]1O[C@@H]1O[C@@H](C)[C@H](O[C@@H]2OC[C@](O)(CO)[C@H]2O)[C@@H](O)[C@H]1O
inactive: outcome (HaCat [1]) | max response (KB-3-1) 3.92% | max response (NIH3T3 [2]) -0.786% | outcome (HACAT [3]) inactive [at 9.27 µM] | outcome (HEK293T) inactive [at 9.27 µM]

CC1OC(OC2C(C)OC(OC3C(O)C(CO)OC(O[C@H]4CC[C@@]5(C)C(CC[C@]6(C)C5CC=C5C7[C@@H](C)[C@H](C)CC[C@]7(C(=O)O)CC[C@]56C(=O)O)C4(C)C)C3O)C(O)C2O)C(O)C(O)C1O (stereo partly drawn)
inactive: outcome (HaCat [1]) | max response (KB-3-1) 9.21% | outcome (NIH3T3 [2]) | outcome (HACAT [3]) inactive [at 9.27 µM] | outcome (NIH3T3 [4]) inactive [at 9.27 µM]

CC(=O)O[C@H]1CC[C@@]2(C)C(CC[C@@H](C)[C@]23Cc2c(O)cc4c(c2O3)CN([C@@H](CCC(=O)O)C(=O)O)C4=O)C1(C)C (stereo partly drawn)
inactive: outcome (HaCat [1]) | outcome (KB-3-1) | max response (NIH3T3 [2]) 2.49% | Potency (HACAT [3])
